Reference: the supplement of paper PMC7411054
Counter-ions that a name gives are not always drawn.

Columns and labels:
Assay in all cases: lowest phenotypically active concentration; higher = less potent
Conditions in all cases: treatment time: 24 h
HepG2-ACTB-RAB5A = tested on: HepG2-ACTB-RAB5A
Summary of the method: (§1)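 Each of fifteen gene-edited A549, HepG2 and WPMY1 reporter lines, marked with BFP for segmentation and GFP and RFP/FusionRed, was treated in four wells at 0.3, 1, 3 or 9 µM for 24 h prior to live imaging. Normalisation of per-well live-cell features used solvent control wells. Deviation needed ≥3 of 4 wells beyond the 95th percentile of control Euclidean distances, and reproducibility needed a median replicate Pearson correlation above the 95th percentile of non-replicates. Both were required for phenotypic activity.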

HepG2-CANX-COX4 = tested on: HepG2-CANX-COX4
Summary of the method: as §1

HepG2-GM130-SQSTM1 = tested on: HepG2-GM130-SQSTM1
Summary of the method: as §1

HepG2-TP53BP1-CLTA = tested on: HepG2-TP53BP1-CLTA
Summary of the method: as §1

HepG2-TUBA1B-RELA = tested on: HepG2-TUBA1B-RELA
Summary of the method: as §1

WPMY1-ACTB-RAB5A = tested on: WPMY1-ACTB-RAB5A
Summary of the method: as §1

WPMY1-CANX-COX4 = tested on: WPMY1-CANX-COX4
Summary of the method: as §1

WPMY1-GM130-SQSTM1 = tested on: WPMY1-GM130-SQSTM1
Summary of the method: as §1

WPMY1-TP53BP1-CLTA = tested on: WPMY1-TP53BP1-CLTA
Summary of the method: as §1

WPMY1-TUBA1B-RELA = tested on: WPMY1-TUBA1B-RELA
Summary of the method: as §1

Row | Structure (SMILES) | lowest phenotypically active concentration (HepG2-ACTB-RAB5A) [µM] | lowest phenotypically active concentration (HepG2-CANX-COX4) [µM] | lowest phenotypically active concentration (HepG2-GM130-SQSTM1) [µM] | lowest phenotypically active concentration (HepG2-TP53BP1-CLTA) [µM] | lowest phenotypically active concentration (HepG2-TUBA1B-RELA) [µM] | lowest phenotypically active concentration (WPMY1-ACTB-RAB5A) [µM] | lowest phenotypically active concentration (WPMY1-CANX-COX4) [µM] | lowest phenotypically active concentration (WPMY1-GM130-SQSTM1) [µM] | lowest phenotypically active concentration (WPMY1-TP53BP1-CLTA) [µM] | lowest phenotypically active concentration (WPMY1-TUBA1B-RELA) [µM]
1 | O=C(NCc1cccc(O)c1)Nc1nc(-c2ccncc2)cs1 [RKI 1447 dihydrochloride] | ≤ 0.3 | ≤ 0.3 | ≤ 0.3 | ≤ 0.3 | ≤ 0.3 | ≤ 0.3 | ≤ 0.3 | ≤ 0.3 | ≤ 0.3 | ≤ 0.3
2 | Nc1ncnc2c1nc(Cl)n2C1O[C@H](CO)[C@@H](O)[C@H]1O (stereo not given in full) [8-Chloroadenosine] | 1 | 3 | 1 | 3 | 3 | 9 | 3 | 3 | 3 | 3
3 | C[C@H]1COCCN1c1cc(C2(S(=O)(=O)C3CC3)CC2)nc(-c2ccc(NC(=S)NCCO)cc2)n1 | ≤ 0.3 | ≤ 0.3 | ≤ 0.3 | ≤ 0.3 | 1 | ≤ 0.3 | ≤ 0.3 | ≤ 0.3 | ≤ 0.3 | ≤ 0.3
4 | CC(C)(N)c1cc(C(=O)N[C@@H]2CCc3ccc(OC4=C5CCC(=O)N=C5NC=C4)cc3C2)cc(C(F)(F)F)c1 [ML 786 dihydrochloride] | ≤ 0.3 | ≤ 0.3 | ≤ 0.3 | ≤ 0.3 | ≤ 0.3 | 1 | 1 | 1 | 1 | 9
5 | CNC1CCC2(C)C(=CCC3C2CCC24CN(C)C(C)C2CCC34)C1 (stereo not given) [Isoconessimine] | 1 | 9 | 1 | 1 | 1 | 1 | 3 | 3 | 3 | 3
6 | Cc1cc(Nc2ncc3c(n2)N(C)C(=O)N(c2cc(NC(=O)c4cccc(C(F)(F)F)c4)ccc2C)C3)n(C)n1 [Pluripotin] | ≤ 0.3 | ≤ 0.3 | ≤ 0.3 | ≤ 0.3 | ≤ 0.3 | ≤ 0.3 | 1 | ≤ 0.3 | 1 | 1
7 | O=C(c1cccc(Cl)c1F)N1CCN(Cc2cccc(Nc3nccs3)n2)CC1 | ≤ 0.3 | ≤ 0.3 | ≤ 0.3 | ≤ 0.3 | ≤ 0.3 | 1 | 9 | 3 | ≤ 0.3 | 1
8 | CCOC(=O)Nc1cc(-c2ccc(C)c(NS(C)(=O)=O)c2)nn2c(C)nnc12 [Bromosporine] | ≤ 0.3 | ≤ 0.3 | 1 | 1 | 1 | 1 | 1 | 1 | 1 | 1
9 | O=C1c2c(O)ccc(O)c2C(=O)c2c(NCCNCCO)ccc(NCCNCCO)c21 [mitoxantrone] | ≤ 0.3 | ≤ 0.3 | ≤ 0.3 | ≤ 0.3 | ≤ 0.3 | ≤ 0.3 | ≤ 0.3 | ≤ 0.3 | ≤ 0.3 | ≤ 0.3
10 | Cc1cc(/N=N/c2ccc(S(=O)(=O)Nc3ccccn3)cc2)c(N)cc1O | 9 | 3 | 3 | 9 | 9 | 3 | 9 | 3 | 9 | 9
11 | Cc1ccc(C(=O)N(CCCN)[C@@H](c2oc3cc(Cl)ccc3c(=O)c2Cc2ccccc2)C(C)C)cc1 | ≤ 0.3 | ≤ 0.3 | ≤ 0.3 | ≤ 0.3 | ≤ 0.3 | ≤ 0.3 | 3 | ≤ 0.3 | ≤ 0.3 | ≤ 0.3
12 | Nc1ccc(-c2cccc3c(=O)cc(N4CCOCC4)oc23)cc1 | 3 | 9 | 3 | 9 | 9 | 3 | 3 | 3 | 9 | 9
13 | COc1cc(C(=O)N2CCC(N3CCN(C)CC3)CC2)ccc1Nc1ncc2c(n1)N(C)c1ccccc1C(=O)N2C | 1 | 1 | 1 | 3 | 1 | 3 | 3 | 1 | 3 | 1
14 | NCC(=O)Nc1ccc(-n2nc(C(F)(F)F)cc2-c2ccc3c(ccc4ccccc43)c2)cc1 | 1 | 1 | 3 | 1 | 1 | ≤ 0.3 | 1 | 1 | ≤ 0.3 | ≤ 0.3
15 | CN1CCN(c2ccc(OC(F)(F)F)c(Nc3ncc4c(n3)-c3c(c(C(N)=O)nn3CCO)CC4)c2)CC1 | ≤ 0.3 | ≤ 0.3 | ≤ 0.3 | ≤ 0.3 | ≤ 0.3 | ≤ 0.3 | 1 | 1 | ≤ 0.3 | ≤ 0.3
16 | Clc1ccc(N/N=C(\c2ccccc2)c2ccccn2)nc1 | ≤ 0.3 | ≤ 0.3 | 1 | ≤ 0.3 | ≤ 0.3 | 1 | 1 | 1 | 1 | 1
17 | O=C(O)c1ccc(Nc2ncc3c(n2)-c2ccc(Cl)cc2C(c2c(F)cccc2F)=NC3)cc1 | ≤ 0.3 | ≤ 0.3 | ≤ 0.3 | ≤ 0.3 | ≤ 0.3 | ≤ 0.3 | 3 | 9 | ≤ 0.3 | ≤ 0.3
18 | CCCCc1oc2ccccc2c1C(=O)c1cc(I)c(OCCN(CC)CC)c(I)c1 [amiodarone] | 9 | 9 | 9 | 9 | 3 | 9 | 9 | 9 | 9 | 9
19 | CC(=O)Nc1ccc(C(=O)Nc2ccccc2N)cc1 | 3 | 1 | 1 | 1 | 3 | 3 | 3 | 3 | 3 | 9
